Among all 310,000 compounds or so, about 17,000 (5.5%) were called active. Not shown: some 11% with an inconclusive outcome. This excerpt belongs to a sample that is enriched for actives. Unmarked numbers belong to inactive results. Calls follow the shape of the dose curve; as a rule, active = well fitted inhibition curve with a large enough effect; inconclusive = small, poorly fitted or top-dose-only effect, or effect the other way; inactive = no such curve, though single readings can be large or run the other way.
biological target: Nuclear receptor ROR-gamma (Mus musculus) (UniProt P51450); test: qHTS for inhibitors of ROR gamma transcriptional activity; details: Drosophila S2 Gal4-RORgamma UAS-luciferase reporter, 20 h; series mostly up to 53.6 µM; activity change, negative = inhibition: at the top concentration; also: nearly all actives have a fitted effect of over 60% in size
Sequence (P51450 whole entry, looked up, the tested form may be a part): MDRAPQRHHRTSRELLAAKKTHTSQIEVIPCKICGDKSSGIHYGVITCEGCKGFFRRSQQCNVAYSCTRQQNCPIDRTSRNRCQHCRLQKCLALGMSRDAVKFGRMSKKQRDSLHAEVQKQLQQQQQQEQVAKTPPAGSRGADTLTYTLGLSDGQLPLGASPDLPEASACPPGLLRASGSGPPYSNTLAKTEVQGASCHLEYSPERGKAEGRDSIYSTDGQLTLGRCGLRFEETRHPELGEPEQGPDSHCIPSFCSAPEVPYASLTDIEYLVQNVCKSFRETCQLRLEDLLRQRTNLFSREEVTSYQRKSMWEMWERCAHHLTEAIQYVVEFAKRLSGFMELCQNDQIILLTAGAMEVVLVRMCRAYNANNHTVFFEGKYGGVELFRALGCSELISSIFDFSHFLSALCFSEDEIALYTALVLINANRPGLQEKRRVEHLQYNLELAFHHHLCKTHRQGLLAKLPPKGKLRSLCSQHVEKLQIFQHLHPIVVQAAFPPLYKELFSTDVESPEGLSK
Text: NIH Molecular Libraries Probe Production Network [MLPCN] NIH Chemical Genomics Center [NCGC] MLPCN Grant: R03 DA026211-01 Assay Provider: Dan Littman, New York University Assay Overview: The retinoic acid-related orphan receptor (ROR) gamma is a transcription factor that has a central role in the differentiation of Th17 cells, a subset of T helper cells that secrete the inflammatory cytokines IL-17, IL-17F, and IL-22. Th17 cells have been implicated in graft versus host disease, autoimmune disease and asthma. ROR gamma is induced in naive T helper cells in the presence of TGF-beta combined with IL-6, IL-21, or IL-23, and thereafter directs the expression of the Th17 lineage cytokines. To study the mechanism of action of ROR gamma, an insect cell-based assay was screened. This Drosophila Schneider cell line was stably transfected with two vectors: a gene expressing a fusion of the Gal4 DNA binding domain and ROR gamma transactivation domain under the control of the metallothionine promoter and a Photinus luciferase reporter regulated by the Gal4 binding site enhancer, UAS. […] Small molecule inhibitors of ROR gamma activity are detected by a decrease in luciferase reporter activity.
Assay Protocol Summary: For screening, 600 cells in 4 uL/well were dispensed into white solid 1536-well plates (Grenier) using a solenoid-based dispenser. Following transfer of 23 nL compound or DMSO vehicle by a pin tool, the plates were incubated 1 hr at ambient temperature, and 1 uL/well copper sulfate (700 uM final concentration) was added. The plates were centrifuged 15 s at 1000 RPM and incubated 20 hr at ambient temperature. After addition of 1.5 uL Photinus luciferase detection reagent, the plates were incubated 10 min at ambient temperature and then read by an ViewLux (Perkin Elmer) to detect luminescence. Keywords: NIH Roadmap, MLPCN, MLI, MLSMR, qHTS, NCGC, qHTS, nuclear hormone receptor, retinoic acid-related orphan receptor, ROR gamma
% is scaled to controls: 0 for no effect and ±100 for the full control effect; potency is read from the fitted curve at half-maximal effect.

| SMILES | activity change, negative = inhibition | Potency |
| --- | --- | --- |
| COc1ccc(CN2C(=O)C(C)S/C2=N/N=C/c2ccco2)cc1 (stereo unspecified) | 27.5% |  |
| COC(=O)c1sccc1NC(=S)Nc1ccc(C)cc1 | 11.9% |  |
| COc1ccc(C(CNC(=O)COc2ccccc2OC)N2CCCCC2)cc1 (stereo unspecified) | -9.48% |  |
| Cc1cc(NC(=O)CN2CCCC(C)C2)n(-c2nc3ccccc3s2)n1 (stereo unspecified) |  | 1.58 µM (active) |
| COc1ccc(S(=O)(=O)N2CCN(C)CC2)c(C)c1 | 16.1% [at 1.91 µM] |  |
| COc1ccc(C(C(=O)NC2CCCC2)N(CCCO)C(=O)Cn2nnc(-c3ccc(C)o3)n2)cc1 (stereo unspecified) | -14.8% |  |
| CCOc1ccc(CCNC(=O)CCc2nnc3ccc(N4CCCC4)nn23)cc1OCC | 1.07% |  |
| COc1ccc(CCNC(=O)c2ccccc2OCc2ccccc2)cc1 | 23% |  |
| CCOC(=O)C1CCN(C(=O)C2CCCN(S(=O)(=O)c3ccc(OC)c(Cl)c3)C2)CC1 (stereo unspecified) | 23.7% |  |
| O=C(c1ccc2nc(N3CCOCC3)sc2c1)N1CCN(c2ccc(Cl)cc2)CC1 | 28.8% |  |
| COc1cccc(C(C(=O)NC2CCCC2)N(C(=O)c2ccco2)c2cccc(C(C)=O)c2)c1OC (stereo unspecified) | 27% |  |
| COc1ccc(CCNC(=O)CN2C(=O)CCSc3ccccc32)c(OC)c1 | -12.6% |  |
| Fc1ccc2nc(Nc3nc4c(s3)CCCC4)sc2c1 |  | 3.16 µM (active) |
| CCOC(=O)C1C(c2ccc(O)cc2)NC(=O)NC1(O)C(F)(F)F (stereo unspecified) | 1.82% |  |
| O=C(NC1CCN(Cc2ccccc2)CC1)c1c(F)cccc1F | 1.32% |  |
| COc1cc(NS(=O)(=O)c2ccc(NC(C)=O)cc2)cc(OC)c1 | 0% |  |
| O=C(CCn1nnc2ccccc21)OCC(=O)c1ccc([N+](=O)[O-])cc1 | -28.8% |  |
| COc1ccc(S(=O)(=O)NCCc2cc3ccc(C)c(C)c3[nH]c2=O)cc1 | 9.72% |  |
| O=C(CN(C(=O)c1nsc(Cl)c1Cl)c1cccc(F)c1)NC1CCCC1 | -2.43% |  |
| CCOc1ccccc1N1CN(Cc2ccccc2)CNC1=S |  | 4.47 µM (active) |
| Oc1ccc(/C=N/NC2=NCCCCC2)c(O)c1 |  | 11.2 µM (active) |
| CSc1nnc2ccc(-c3ccc(C)cc3)nn12 | -38.3% |  |
| CCCN1C2CCCC1CC(NC(=O)NC13CC4CC(CC(C4)C1)C3)C2 (stereo unspecified) | -25.4% |  |
| Cc1ccc(OCC(=O)Nc2ccc(N3CCN(C(=O)c4ccco4)CC3)cc2)c(C)c1 | 24.1% |  |
| O=C(CN1C(=O)c2ccccc2C1=O)NCc1ccc(C(=O)O)cc1 | -11.3% |  |
| COc1ccccc1/C=N\Nc1cc(C)nc(-n2nc(C)cc2C)n1 |  | 0.251 µM (active) |

| SMILES | activity change, negative = inhibition | Potency |
| --- | --- | --- |
| NC(=O)c1ccc(Nc2ccc3c(c2)CCC3)c([N+](=O)[O-])c1 | 37.1% |  |
| Cc1ccc(C(=O)CCC(=O)N(C)CC(=O)Nc2c(Cl)cccc2Cl)cc1 | 9.26% |  |
| COc1ccc(/C=C(/NC(=O)c2ccc(C)cc2)c2nc3ccccc3[nH]2)cc1OC | 16.7% |  |
| CCN(CC)c1ccc(/C=N/Nc2nc(C)cc(=O)[nH]2)cc1 | -32.5% |  |
| CC(C)Oc1ccc(CCc2nnc(SCC(=O)O)n2-c2ccccc2)cc1 | 1.09% |  |
| CCOC(=O)c1c(S(=O)(=O)Nc2cccc(Cl)c2)c(C)n(C)c1C | -21.2% |  |
| Cc1ccc(SC(CC(=O)c2ccc(C(C)(C)C)cc2)C(=O)O)cc1 (stereo unspecified) |  | 1.41 µM (active) |
| CC(CNC(=O)c1ccc(Br)o1)NC(=O)c1ccc(Br)o1 (stereo unspecified) | -15% |  |
| Cc1cc(=O)oc2c3c(cc(OCC(=O)N[C@H](C(=O)O)c4ccccc4)c12)OC(C)(C)CC3 | 25.6% |  |
| Cc1c2c(nc3ccccc13)-c1cccc(=O)n1C2 |  | 8.91 µM (active) |
| Cc1ccccc1C(=O)Nc1ccccc1NC(=O)c1ccccc1C | -10.9% |  |
| CCn1c(SCC(=O)Nc2ccc(Br)cc2)nc2sc3c(c2c1=O)CCN(C)C3 | 39% |  |
| CC1=NN(/C(=N\c2nnc(C)s2)Nc2ccccc2)[C@H](c2ccc(C)cc2)S1 |  | 8.91 µM (active) |
| O=C(N/N=C\c1cccc(Br)c1)c1ccccc1-n1cccc1 | -2.2% |  |
| COc1ccc(C2C3=C(CCCC3=O)N(CC(=O)O)C3=C2C(=O)CCC3)cc1 | -18.3% |  |
| Cc1cc(N2C(=O)C(O)=C(C(=O)c3ccc(C)o3)C2c2ccc(OCc3ccccc3)cc2)no1 (stereo unspecified) | -4.37% |  |
| Cc1cccc(C(=O)Nc2ccccc2N2CCN(c3ccc(F)cc3)CC2)c1 | 11.7% |  |
| COc1cccc(NC(=S)NCCCN2CCOCC2)c1 | -6.97% |  |
| O=C(Nc1ccncc1)c1ccc([N+](=O)[O-])cc1Cl | -3.39% |  |
| O=C(Cc1cccs1)N/N=C/c1ccc(OCc2ccccc2)cc1 | 43.6% |  |
| C/C(=N/Nc1nc(-c2ccccc2)c(CC(=O)O)s1)c1ccccc1 |  | 11.2 µM (active) |
| CC(C)=N/N=C1/NC(=O)C(Cc2ccccc2)S1 (stereo unspecified) |  | 2.51 µM (active) |
| CCn1c(C)c(C)c2cc(C(=O)N3CCN(c4cccc(C)c4C)CC3)ccc21 | 2.35% |  |
| Cc1cc(OCC(=O)Nc2c(C)n(C)n(-c3ccccc3)c2=O)ccc1[N+](=O)[O-] | 16.1% |  |
| CN(C)CCCN(C(=O)c1ccc(S(=O)(=O)N2CCCCCC2)cc1)c1nc2ccc(Br)cc2s1 |  | 2.82 µM (active) |
| COc1cc(OC)c(NC(=O)C2CCCN2C(=O)OCc2ccccc2)cc1Cl (stereo unspecified) | -3.37% |  |

| SMILES | activity change, negative = inhibition | Potency |
| --- | --- | --- |
| COc1ccc(C(=O)Nc2ccc(C(=O)NCC3CCCO3)cc2)c(OC)c1OC (stereo unspecified) | -19.2% |  |
| CCCNC(=O)c1cnc(-c2ccccc2)nc1-c1ccccc1 | -6.75% |  |
| O=C(Nc1cccc([N+](=O)[O-])c1)N1CCc2ccccc2C1 | 42.6% |  |
| C=CCNC(=S)NNC(=O)c1cc(Cl)ccc1OC | 27.5% |  |
| CC1=C(C(N)=O)C(c2ccc(F)cc2)n2nc(CCCO)nc2N1 (stereo unspecified) | -6.31% |  |
| C=CCNC(=S)NNC(=O)c1ccc(Br)o1 |  | 2 µM (active) |
| Clc1ccc(CSc2nnc(/C=C/c3ccccc3)o2)c(Cl)c1 | 15.2% |  |
| O=C(CCCOc1ccc(Cl)cc1Cl)NNC(=O)C1CCC1 | 8.12% |  |
| CCOc1c2ccc(C(=O)NCc3ccc4c(c3)OCO4)cc2nn1C | -5.74% |  |
| Oc1ccc(Br)cc1C=Nc1ccc2[nH]ncc2c1 |  | 11.2 µM (active) |
| Cc1occc(=O)c1OCc1c(Cl)cccc1Cl | -24.3% |  |
| O=[N+]([O-])c1ccc(N2CCN(c3ccc(F)cc3)CC2)cn1 | 14.3% |  |
| COc1ccc(N(Cc2cc3ccc(C)cc3[nH]c2=O)S(=O)(=O)c2ccccc2)cc1 | 27.2% |  |
| O=C(CCCCCn1c(=S)[nH]c2cc3c(cc2c1=O)OCO3)N1CCN(c2ccc(F)cc2)CC1 |  | 4.47 µM (active) |
| O=C(CCCCCNC(=O)c1ccccc1)N/N=C/c1ccccc1 | 25.7% |  |
| COc1ccc(C(=O)Nc2nncs2)c(OC)c1 | -24.7% |  |
| COC(=O)c1ccc(CNC(=O)C2CCC(=O)N(Cc3cccc(F)c3)C2)cc1 (stereo unspecified) | 8.55% |  |
| CCC1=Nc2cc(C(=O)NCCN3CCCC3)ccc2Sc2ccc(C)cc21 | 2.84% |  |
| Cc1ccc(CN(Cc2cccnc2)C(=S)Nc2cccc(Cl)c2C)cc1 |  | 3.98 µM (active) |
| COc1ccccc1NC(=O)CN(c1ccccc1OC)S(=O)(=O)c1ccccc1 | 30.3% |  |
| COc1cccc(CNC(=O)CCC2CCCN(C(=O)c3ccc(F)c(Cl)c3)C2)c1 (stereo unspecified) | 18.5% |  |
| O=C(O)c1c(NC(=O)N2CCCC2)sc2c1CCCC2 | -22.4% |  |
| CCn1c(=S)[nH]c2sc3c(c2c1=O)CCCCC3 |  | 0.447 µM (active) |
| CCc1ccc(NC(=O)CCNS(=O)(=O)c2cccs2)cc1 | 36.2% |  |
| Cc1cc2c(cc1S(=O)(=O)NCc1ccc(Cl)cc1)OCC(=O)N2 | 6.35% |  |
| Cc1cccc(N2CCN(S(=O)(=O)c3ccc(-c4cc(C)no4)s3)CC2C)c1 (stereo unspecified) | 2.22% |  |

| SMILES | activity change, negative = inhibition | Potency |
| --- | --- | --- |
| Cc1nn2c3ccccc3nc2n(C)c1=O | -32% |  |
| CC1(C)Cc2c(cnn2-c2cccc(F)c2)C(NC(=O)c2cc[n+]([O-])cc2)C1 (stereo unspecified) | 18.2% |  |
| Cc1cc(O)ccc1-c1cnc2ccccc2n1 | 14.1% |  |
| Cc1ccc(CN(CC(=O)NCC2CCCO2)S(=O)(=O)c2ccc(C)cc2)cc1 (stereo unspecified) | -3.1% |  |
| Cc1cccnc1CCNC(=O)C1CCC(=O)N(Cc2cccc(F)c2)C1 (stereo unspecified) | 0.715% |  |
| Cc1sc2nc(SCCO)n(-c3ccccc3)c(=O)c2c1C | 16.7% |  |
| CCOc1ccccc1N=C1NC(=O)CS1 | -3.07% |  |
| Cc1ccc(N(Cc2cc(=O)[nH]c3ccccc23)C(=O)CCl)cc1 |  | 15.8 µM (active) |
| O=C1CCCCN1CCCC(=O)N1CCCC(Nc2ccc(F)cc2)C1 (stereo unspecified) | -0.309% |  |
| C/C(Cc1ccccc1)=N\NC(=O)CNC(=O)c1ccccc1Cl | 22.1% |  |
| COc1cc2c(cc1/C=C1/NC(=O)N(c3ccccc3)C1=O)OCO2 | 1.89% |  |
| CC(NC(=S)Nc1ccc(OC(F)F)cc1)c1ccc(F)cc1 (stereo unspecified) |  | 3.16 µM (active) |
| CCC(C)(C)C1CCC(=NNC(=O)c2ccc(Br)o2)CC1 (stereo unspecified) |  | 11.2 µM (active) |
| CC1(C)CC(=O)c2ccc(O)cc2O1 | 29% |  |
| O=C1COc2ccc(S(=O)(=O)Nc3ccc(OC(F)(F)F)cc3)cc2N1 | -17.3% |  |
| C=CCNC(=S)NNc1ncnc2sc3c(c12)CC(C)(C)OC3 |  | 1.26 µM (active) |
| COc1ccc(CNC(=O)[C@H](Cc2c[nH]c3ccccc23)NC(C)=O)cc1OC | -14.9% |  |
| CCCc1cc(-c2n[nH]c(=S)n2CC)c2ccccc2n1 |  | 11.2 µM (active) |
| COC(=O)C1=C(C)OC(N)=C(C#N)C1c1cc(OC)ccc1OC (stereo unspecified) | -29.4% |  |
| O=C(CCCc1ccccc1)NCc1ccccc1 | 16.2% |  |
| CC1CC2=C(CC1/C=N/NC(N)=S)C(C)(C)CCC2 (stereo unspecified) |  | 1.41 µM (active) |
| COc1cc(N=Cc2c(O)[nH]c3ccccc23)cc(OC)c1OC | -6.6% |  |
| COc1cc(NC(=S)NCc2ccc(S(N)(=O)=O)cc2)cc(OC)c1 | 3.21% |  |

— PubChem BioAssay AID2551 (National Center for Advancing Translational Sciences (NCATS), 2010)
